For some of these results: Potency and affinity values are given separately.
Experiments:
Set-up in all cases: scale not given: direction of the effect not stated beside the values
[1] = target: Protein translocase subunit SecA (Escherichia coli (strain K12)) (UniProt P10408); assay: Assay to Identify E. coli SecA ATPase Inhibitors; type: functional; conditions: 30 µM
[2] = target: T1, Ubiquitin-activating enzyme e1, putative (Leishmania donovani (strain BPK282A1)) (UniProt E9BSI1); assay: Leishmania donovani Ubiquitin Activating Enzyme (LdE1); type: functional; conditions: 30 µM
T1 sequence (whole entry): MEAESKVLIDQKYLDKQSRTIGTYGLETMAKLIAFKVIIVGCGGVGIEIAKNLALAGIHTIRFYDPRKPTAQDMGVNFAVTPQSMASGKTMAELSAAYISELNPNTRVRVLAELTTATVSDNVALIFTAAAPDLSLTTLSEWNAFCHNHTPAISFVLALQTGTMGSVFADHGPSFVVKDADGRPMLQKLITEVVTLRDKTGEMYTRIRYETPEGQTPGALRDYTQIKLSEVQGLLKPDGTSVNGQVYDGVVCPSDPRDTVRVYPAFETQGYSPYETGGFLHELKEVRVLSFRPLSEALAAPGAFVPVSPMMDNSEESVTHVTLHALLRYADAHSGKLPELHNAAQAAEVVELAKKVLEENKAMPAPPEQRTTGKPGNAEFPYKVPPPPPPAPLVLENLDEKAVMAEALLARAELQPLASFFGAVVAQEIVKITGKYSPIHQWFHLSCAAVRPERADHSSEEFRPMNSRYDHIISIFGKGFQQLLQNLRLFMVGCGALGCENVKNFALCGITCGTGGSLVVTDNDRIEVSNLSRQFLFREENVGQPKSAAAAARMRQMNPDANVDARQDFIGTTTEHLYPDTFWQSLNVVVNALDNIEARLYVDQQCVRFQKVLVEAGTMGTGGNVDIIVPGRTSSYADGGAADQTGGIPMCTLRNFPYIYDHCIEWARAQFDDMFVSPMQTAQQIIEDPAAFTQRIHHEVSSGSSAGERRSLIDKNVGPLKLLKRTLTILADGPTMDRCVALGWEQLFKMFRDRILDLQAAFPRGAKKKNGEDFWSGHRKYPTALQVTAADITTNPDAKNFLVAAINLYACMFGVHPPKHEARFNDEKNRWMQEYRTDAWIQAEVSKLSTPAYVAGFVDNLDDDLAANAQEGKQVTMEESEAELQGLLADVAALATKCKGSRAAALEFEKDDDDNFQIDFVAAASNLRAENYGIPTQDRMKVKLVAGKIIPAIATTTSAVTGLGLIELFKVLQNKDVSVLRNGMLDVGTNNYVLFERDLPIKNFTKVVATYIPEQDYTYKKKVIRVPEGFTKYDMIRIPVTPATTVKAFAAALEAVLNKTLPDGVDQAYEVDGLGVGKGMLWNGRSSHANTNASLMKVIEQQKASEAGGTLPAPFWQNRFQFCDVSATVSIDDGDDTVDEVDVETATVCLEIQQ

[3] = target: AMP-activated protein kinase, AMPK (Homo sapiens) (UniProt P54646+O43741+P54619+Q9UGJ0+Q9Y478+Q13131+Q9UGI9); assay: AMP-dependent Kinase enzyme assay. An in vitro enzyme assay that detects ADP turnover that is directly proportional to AMPK activity. This uses naive AMPK that is activated during the assay with MK-8722; type: functional; conditions: 30 µM
[4] = target: Sialic acid-binding Ig-like lectin 9 (Homo sapiens) (UniProt Q9Y336); assay: Hs-Siglec9 ALPHAscreen SOP 20170721; conditions: 10 µM
Trypanosoma cruzi = assay: Trypanosoma cruzi phosphomannomutase and mannose-1-phosphate guanylyltransferase assay; type: functional; conditions: 10 µM
[5] = target: T2, Arginase-2, mitochondrial (Homo sapiens) (UniProt P78540); assay: in vitro enzyme assay to detect the production of urea directly proportional to the activity of Arginase II; type: functional; conditions: 33.3 µM; also: in the data most compounds retested in dose-response had high values
T2 sequence (whole entry): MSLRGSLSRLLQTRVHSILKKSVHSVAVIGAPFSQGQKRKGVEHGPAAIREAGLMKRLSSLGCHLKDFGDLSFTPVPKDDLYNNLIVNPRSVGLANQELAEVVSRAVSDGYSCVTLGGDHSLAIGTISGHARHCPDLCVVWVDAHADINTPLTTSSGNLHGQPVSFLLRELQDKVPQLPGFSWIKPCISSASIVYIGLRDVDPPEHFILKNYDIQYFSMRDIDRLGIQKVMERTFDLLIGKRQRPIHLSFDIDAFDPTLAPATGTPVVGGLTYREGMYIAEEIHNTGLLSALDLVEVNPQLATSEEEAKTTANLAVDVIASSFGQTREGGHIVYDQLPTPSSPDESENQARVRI

[6] = target: T3, Proteasome subunit beta (Trypanosoma cruzi) (UniProt O96673); assay: Trypanosoma cruzi proteasome chymotrypsin-like activity (TcProtChymo) assay.; also: in the data most compounds retested in dose-response had high values; type: functional; conditions: 9.37 µM
T3 sequence (whole entry): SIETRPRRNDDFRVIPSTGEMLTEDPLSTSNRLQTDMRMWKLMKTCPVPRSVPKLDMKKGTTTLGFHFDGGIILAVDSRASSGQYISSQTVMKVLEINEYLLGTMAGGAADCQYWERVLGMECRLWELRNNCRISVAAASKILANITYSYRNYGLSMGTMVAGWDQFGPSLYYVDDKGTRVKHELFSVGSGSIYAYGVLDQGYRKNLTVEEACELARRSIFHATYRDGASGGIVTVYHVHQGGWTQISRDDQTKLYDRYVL

Homo sapiens = species on record: Homo sapiens; assay: To identify inhibition of the IFN signalling (Jak-Stat) pathway via expression of an eGFP reporter gene under the control of an IFN-stimulated response element (ISRE) containing MxA promoter.; type: functional; conditions: 30 µM
[7] = target: T4, Tyrosyl-tRNA synthetase, putative (Trypanosoma cruzi (strain CL Brener)) (UniProt Q4DSP6); assay: Trypanosoma cruzi tyrosyl tRNA synthetase (TcYRS) _High Tyrosine SOP; type: functional; conditions: 30 µM; also: in the data most compounds retested in dose-response had high values
T4 sequence (whole entry): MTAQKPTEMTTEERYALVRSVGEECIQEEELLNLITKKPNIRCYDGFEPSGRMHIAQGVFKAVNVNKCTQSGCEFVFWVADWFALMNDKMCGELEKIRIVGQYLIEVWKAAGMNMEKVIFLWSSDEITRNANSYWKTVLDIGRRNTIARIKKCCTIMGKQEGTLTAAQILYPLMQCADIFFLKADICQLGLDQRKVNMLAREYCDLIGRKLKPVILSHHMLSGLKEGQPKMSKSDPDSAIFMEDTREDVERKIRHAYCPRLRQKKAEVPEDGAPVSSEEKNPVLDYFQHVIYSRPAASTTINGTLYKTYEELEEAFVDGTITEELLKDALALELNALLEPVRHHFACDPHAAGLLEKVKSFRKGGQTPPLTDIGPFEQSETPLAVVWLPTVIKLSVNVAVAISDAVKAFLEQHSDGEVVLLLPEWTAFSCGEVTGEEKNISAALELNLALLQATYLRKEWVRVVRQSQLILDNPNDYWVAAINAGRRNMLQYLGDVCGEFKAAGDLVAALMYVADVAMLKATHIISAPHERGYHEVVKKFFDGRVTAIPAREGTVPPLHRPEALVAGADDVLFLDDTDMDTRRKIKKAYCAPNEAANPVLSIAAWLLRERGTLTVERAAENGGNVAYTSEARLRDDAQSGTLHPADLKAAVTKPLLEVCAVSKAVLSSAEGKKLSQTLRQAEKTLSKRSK

[8] = target: T4, Tyrosyl-tRNA synthetase, putative (Trypanosoma cruzi (strain CL Brener)); assay: Trypanosoma cruzi tyrosyl tRNA synthetase (TcYRS) SOP; type: functional; conditions: 30 µM
[9] = target: Chromo domain-containing protein 1 (Saccharomyces cerevisiae (strain ATCC 204508 / S288c) (Baker's yeast)) (UniProt P32657); assay: ScCHD-1 Enzyme Inhibition Assay; type: functional; conditions: 30 µM; also: in the data most compounds retested in dose-response had high values
Sequence of Chromo domain-containing protein 1 (Saccharomyces cerevisiae (strain ATCC 204508 / S288c) (Baker's yeast)) (P32657 whole entry, the tested form may be a part): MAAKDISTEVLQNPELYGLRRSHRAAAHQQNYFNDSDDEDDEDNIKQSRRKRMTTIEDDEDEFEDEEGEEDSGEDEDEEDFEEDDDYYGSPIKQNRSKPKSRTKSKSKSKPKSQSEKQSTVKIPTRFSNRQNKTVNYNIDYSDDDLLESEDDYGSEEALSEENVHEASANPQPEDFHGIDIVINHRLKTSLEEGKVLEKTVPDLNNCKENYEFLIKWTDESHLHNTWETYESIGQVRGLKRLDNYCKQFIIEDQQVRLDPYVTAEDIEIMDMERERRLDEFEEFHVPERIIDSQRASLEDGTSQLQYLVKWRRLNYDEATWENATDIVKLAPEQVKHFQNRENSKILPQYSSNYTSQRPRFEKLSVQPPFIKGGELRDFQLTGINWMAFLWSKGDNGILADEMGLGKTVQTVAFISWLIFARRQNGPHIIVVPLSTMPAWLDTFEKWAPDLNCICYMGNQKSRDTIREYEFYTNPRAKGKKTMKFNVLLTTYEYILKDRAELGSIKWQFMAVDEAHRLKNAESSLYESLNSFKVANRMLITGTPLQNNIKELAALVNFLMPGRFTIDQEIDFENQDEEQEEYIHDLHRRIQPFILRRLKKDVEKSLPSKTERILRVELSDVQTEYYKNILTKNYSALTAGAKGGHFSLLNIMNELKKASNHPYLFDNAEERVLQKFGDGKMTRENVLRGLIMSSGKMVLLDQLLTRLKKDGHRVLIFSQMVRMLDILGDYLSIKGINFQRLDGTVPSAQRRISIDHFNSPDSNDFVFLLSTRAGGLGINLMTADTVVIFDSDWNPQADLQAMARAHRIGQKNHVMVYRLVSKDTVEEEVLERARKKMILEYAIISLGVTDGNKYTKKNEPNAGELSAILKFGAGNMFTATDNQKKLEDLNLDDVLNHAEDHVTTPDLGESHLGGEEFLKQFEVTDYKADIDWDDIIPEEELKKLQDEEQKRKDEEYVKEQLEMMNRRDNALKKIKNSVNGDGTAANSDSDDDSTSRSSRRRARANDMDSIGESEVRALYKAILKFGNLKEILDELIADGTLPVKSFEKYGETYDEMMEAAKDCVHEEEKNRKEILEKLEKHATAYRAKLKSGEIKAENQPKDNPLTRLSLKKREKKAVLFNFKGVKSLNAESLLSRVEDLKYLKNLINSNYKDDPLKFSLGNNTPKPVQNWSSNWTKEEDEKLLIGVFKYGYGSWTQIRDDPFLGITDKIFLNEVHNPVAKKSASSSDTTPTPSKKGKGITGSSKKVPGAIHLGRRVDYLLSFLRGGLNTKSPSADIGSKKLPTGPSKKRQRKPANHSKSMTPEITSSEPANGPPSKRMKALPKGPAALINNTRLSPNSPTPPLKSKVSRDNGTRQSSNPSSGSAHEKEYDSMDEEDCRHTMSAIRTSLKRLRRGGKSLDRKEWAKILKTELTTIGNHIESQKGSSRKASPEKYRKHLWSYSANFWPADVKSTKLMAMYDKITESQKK

Sequence of Protein translocase subunit SecA (Escherichia coli (strain K12)) (P10408 whole entry): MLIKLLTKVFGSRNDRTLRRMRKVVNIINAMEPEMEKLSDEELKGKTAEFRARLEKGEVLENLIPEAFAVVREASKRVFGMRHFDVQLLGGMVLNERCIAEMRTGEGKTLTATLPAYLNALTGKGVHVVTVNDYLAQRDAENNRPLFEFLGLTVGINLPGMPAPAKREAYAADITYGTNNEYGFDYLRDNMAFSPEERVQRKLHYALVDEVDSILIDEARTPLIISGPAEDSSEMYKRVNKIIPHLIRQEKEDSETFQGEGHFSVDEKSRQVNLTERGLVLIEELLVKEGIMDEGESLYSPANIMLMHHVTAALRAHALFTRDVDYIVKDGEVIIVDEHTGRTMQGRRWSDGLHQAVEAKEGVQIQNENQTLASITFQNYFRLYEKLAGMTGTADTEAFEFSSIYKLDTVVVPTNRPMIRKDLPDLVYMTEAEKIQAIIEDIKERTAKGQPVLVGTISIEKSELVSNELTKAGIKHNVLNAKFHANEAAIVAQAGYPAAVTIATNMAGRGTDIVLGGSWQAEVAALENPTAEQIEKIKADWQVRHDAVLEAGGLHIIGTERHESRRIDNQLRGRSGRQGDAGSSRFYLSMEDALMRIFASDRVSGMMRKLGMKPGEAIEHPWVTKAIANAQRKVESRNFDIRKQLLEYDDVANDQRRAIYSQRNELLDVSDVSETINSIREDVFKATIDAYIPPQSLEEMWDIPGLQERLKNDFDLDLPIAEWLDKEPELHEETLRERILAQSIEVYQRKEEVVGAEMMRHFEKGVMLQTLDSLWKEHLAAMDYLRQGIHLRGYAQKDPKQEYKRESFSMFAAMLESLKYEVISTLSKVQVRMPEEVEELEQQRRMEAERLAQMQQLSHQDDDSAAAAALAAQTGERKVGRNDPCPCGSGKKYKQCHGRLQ
Sequence of Sialic acid-binding Ig-like lectin 9 (Homo sapiens) (Q9Y336 whole entry): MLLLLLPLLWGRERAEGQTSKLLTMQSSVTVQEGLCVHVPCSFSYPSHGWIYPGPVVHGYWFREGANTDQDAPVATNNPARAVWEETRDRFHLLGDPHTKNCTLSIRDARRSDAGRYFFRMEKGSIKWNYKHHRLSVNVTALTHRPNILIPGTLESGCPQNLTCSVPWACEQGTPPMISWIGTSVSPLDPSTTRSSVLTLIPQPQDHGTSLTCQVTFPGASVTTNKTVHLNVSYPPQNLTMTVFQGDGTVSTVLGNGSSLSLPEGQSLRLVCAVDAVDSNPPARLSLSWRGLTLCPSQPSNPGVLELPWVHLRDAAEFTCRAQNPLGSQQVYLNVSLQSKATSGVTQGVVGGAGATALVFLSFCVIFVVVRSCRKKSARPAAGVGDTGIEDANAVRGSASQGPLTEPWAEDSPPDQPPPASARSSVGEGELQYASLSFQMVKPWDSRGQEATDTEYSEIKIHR

SMILES | Percent Effect [1] [%] | Percent Effect [2] [%] | Percent Effect [3] [%] | Percent Effect [4] [%] | Percent Effect (Trypanosoma cruzi) [%] | Percent Effect [5] [%] | Percent Effect [6] [%] | Percent Effect (Homo sapiens) [%] | Percent Effect [7] [%] | Percent Effect [8] [%] | Percent Effect [9] [%]
CC1CCc2nc(O)c(C(=O)NCc3cccc(F)c3)cc2C1 (stereo unspecified) | -3.85 | -12 | 11.6 | 0.168 | -3.54 | -5.46 | 4.99 | 9.92 | -1.06 | 0 | -2.98
CCc1nc(CN(C(C)=O)C2CCN(CCc3cnn(C)c3)C2)no1 (stereo unspecified) | -2.36 | 27.9 | -1.95 | -9.07 | -0.85 | 3.04 | 0.901 | 22.4 | -19.2 | 16.5 | -7.18
O=C(c1ccc(F)c(F)c1)N1CCCSCC1CN1CCCC1 (stereo unspecified) | -3.82 | 0 | 4.53 | -1.26 | 2.86 | -0.645 | 8.7 | -1.06 | 7.41 | 16.7 | -8.34
CCn1nccc1CNC(=O)C1CC1 | -5.07 | 10.4 | -0.00833 | 7.25 | 5.61 | -4.14 | 10.7 | -23.9 | 8.6 | 18.5 | 132
Cn1cc(CN2CCC3(CCCN(Cc4ccccn4)C3)CC2)cn1 | -1.45 | -5.48 | -0.391 | 0.486 | 2.98 | 1.2 | 4.54 | -10.8 | 3.12 | 1.24 | 3.63
CC(C)NC(=O)[C@@H]1C[C@H](N)CN1C(=O)c1cc2ccccc2[nH]c1=O | -3.02 | 20.8 | -9.81 | 9.13 | 4.76 | 4.86 | 12.3 | -0.74 | 8.42 | 15.4 | -6.54
CCS(=O)(=O)NC[C@]12COC[C@H]1CN(Cc1cccc(OC)c1)C2 | -2.67 | -2.7 | 2.37 | 5.65 | 6.16 | -4.14 | 7.93 | 11.7 | 0 | 5.13 | 14.6
Cn1cc2c(n1)C(CNC(=O)Cc1ccsc1)OCC2 (stereo unspecified) | -4.65 | 7.79 | -2.5 | -0.415 | 4.83 | -7.1 | 2.26 | 7.06 | 2.12 | 3.85 | -6.29
CC(C)(C)c1n[nH]cc1CN1CCc2nc3ccsc3c(=O)n2CC1 | -2.34 | 25.7 | 7.24 | -3.97 | 2.96 | -7.19 | 18.7 | 43.3 | -1.07 | 3.9 | -5.96
Cc1noc(C2CCC3(CCN(C(=O)C4=CCCCC4)CC3)O2)n1 (stereo unspecified) | -7.11 | 10.8 | -5.86 | 30.2 | 3.42 | 3.23 | 8.67 | 3.52 | 8.6 | 16.1 | -7.09
Cc1nn(C)c(C)c1C1CCCN1C(=O)c1ccc(CN(C)C)cc1 (stereo unspecified) | -0.183 | 21.6 | 2.25 | -4.88 | 2.14 | 0.554 | 11.1 | 11.4 | -20.8 | 23.2 | -6.46

Reference: ChEMBL document CHEMBL3988442, “University of Dundee, Small-Polar-MMV Screening Library” (2021)
